The sample as a whole holds a higher share of hits than the screen did.
Shh pathway inh: Sonic Hedgehog pathway inhibition; Shh-LIGHT2 Gli-luciferase reporter, 30 h; inhibition, % (no concentration beside the values); 2.1% of 22,000 active; AID 2313;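 active = mean inhibition across valid replicates above about 65%, limit read from the data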;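 also: pathway switched on by Shh-conditioned medium diluted 1 in 25 in low serum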
MITF inhib: MITF inhibition; 0.28% of 37,000 active; AID 2240; TRPM1 promoter luciferase, luminescence, 24 h; inhibition, % (concentration not given with the values); in the data active = inhibition above about 85%;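 also: human melanocyte line stably carrying TRPM1 promoter luciferase reporter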
Active calls of the source: *; ? = inconclusive; . = not tested or not shown.

SMILES	Shh pathway inh	MITF inhib
CC(C)c1c(O)ccc2c1CCC1C(C)(C)CCC[C@]21C (stereo partly drawn)	?	106*
c1ccc2[nH]c(-c3nc4ccccc4s3)nc2c1	21	86*
O=C(O)c1ccccc1S(=O)c1ccc(Cl)cc1 (stereo not drawn)	-10	8
O=C1COc2ccc(S(=O)(=O)NCCOc3ccccc3)cc2N1	.	0
COc1cc2c(cc1O)CCC1C2CC[C@@]2(C)C1CC[C@@H]2O (stereo partly drawn)	91*	19
CC[C@]1(O)C[C@H]2CN(CCc3c([nH]c4ccccc34)[C@@](C(=O)OC)(c3cc4c(cc3OC)N(C=O)[C@H]3[C@@](O)(C(=O)OC)[C@H](OC(C)=O)[C@@]5(CC)C=CCN6CC[C@]43[C@@H]65)C2)C1	71*	38
C[C@H](CO)N1C[C@H](C)[C@H](CN(C)S(=O)(=O)c2ccc(F)cc2)Oc2c(NC(=O)NC3CCCCC3)cccc2C1=O	93*	51
CC(C(=O)Nc1ccc(Cl)c(Cl)c1)N(c1ccccc1)S(C)(=O)=O (stereo not drawn)	.	14
CC12CCC(C(=O)N3NC(=O)[C@@H](c4ccccc4)[C@@H]3c3ccccc3)(OC1=O)C2(C)C (stereo partly drawn)	-7	-2
Cc1cc(S(=O)(=O)N2CCC(NC(=O)Cc3ccccc3)CC2)c(Cl)cc1Cl	-6	21
CN(CC(=O)Nc1ccc(F)c(Cl)c1)S(=O)(=O)c1ccc2ccccc2c1	.	17
Cc1ccc2nc(S/C=C/C(=O)c3ccccc3)[nH]c2c1	48	69
COc1ccc(C2=NN(S(C)(=O)=O)C(c3ccccc3OC)C2)cc1 (stereo not drawn)	-14	12
COc1cc(CO)ccc1OCc1cccc(C(=O)O)c1	.	93*
C=C(C(=O)O[C@H]1C/C=C(/C)C[C@H](O)[C@H]2[C@H](C)C(=O)O[C@@H]2/C=C\1C)[C@@H]1CCC(=C)[C@@H]2C[C@H](O[C@@H]3O[C@H](COC(=O)CC(=O)O)[C@@H](O)[C@H](O)[C@H]3O)C(=C)[C@@H]2C1	-2	2
